Reference: the supplement of paper PMC10646978
± gives the standard deviation.

Experiments:
Conditions in all cases: modulator concentration 10 µM
[1] = test system: RAW-Dual (murine macrophage reporter line); experiment: NF-kB reporter (SEAP) activity fold change vs agonist alone; higher = enhanced NF-kB activity
Method in brief: (§1)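 RAW-Dual murine macrophage reporter cells were plated at 50 000 per well in 384-well plates, pin-transferred compound to 10 μM final, and pre-incubated for 1 hour at 37 °C before a PRR agonist was added and the cells incubated overnight. NF-κB activity was read from supernatant SEAP with QUANTI-Blue at 620 nm absorbance, and IRF activity from Lucia luciferase with QUANTI-Luc by luminescence. Each signal was expressed as fold change by dividing by the mean agonist-only control on the same plate. Two replicate plates were averaged, with errors obtained by propagation.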

[2] = test system: RAW-Dual (murine macrophage reporter line); experiment: IRF reporter (Lucia luciferase) activity fold change vs agonist alone; higher = enhanced IRF activity
Method in brief: as §1

[3] = test system: RAW-Dual (murine macrophage reporter line); experiment: viability score (confluency relative to resting cells, overnight) (fraction); higher = more viable, active = viable (0.7 or more)
Method in brief: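 Overnight exposure to 10 μM final compound was carried out on RAW-Dual macrophages in 384-well plates. IncuCyte software generated two confluency masks over all wells imaged with IncuCyte. The viability score gives confluency in relation to resting cells. A compound met the cutoff if each mask exceeded 70% of resting cells.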

[4] = agonist: CpG ODN 1826 0.5 ug/mL

Structure (SMILES)	NF-kB reporter [1, 4]	NF-kB reporter ([1]; agonist: LPS 0.1 ug/mL)	NF-kB reporter ([1]; agonist: MPLA […])	IRF reporter ([2]; agonist: 3'3'-cGAMP 10 ug/mL)	IRF reporter ([2]; agonist: LPS 0.1 ug/mL)	IRF reporter ([2]; agonist: MPLA […])	viability score [3]
CN1Cc2c(ccc3c2OCO3)C2C(O)Cc3cc4c(cc3C21)OCO4 (centres undefined)	1.75 ± 0.13	1.49 ± 0.12	1.79 ± 0.19	0.269 ± 0.012	1.64 ± 0.22	2 ± 0.38	0.883 (active)
CN(C)CCC(=O)c1ccccc1	0.736 ± 0.06	0.28 ± 0.032	0.33 ± 0.018	0.155 ± 0.054	0.134 ± 0.0059	0.09 ± 0.0096	0.463 (inactive)
COc1ccc(OC)c(C=C2C(=O)NC(=O)NC2=O)c1	1.15 ± 0.12	0.845 ± 0.061	1.12 ± 0.061	0.99 ± 0.17	0.995 ± 0.05	1.01 ± 0.16	0.995 (active)
CN1C(=O)NC(=O)C(=Cc2ccc([N+](=O)[O-])o2)C1=O	0.875 ± 0.069	1.06 ± 0.083	1 ± 0.12	0.92 ± 0.066	1.24 ± 0.14	0.961 ± 0.061	1.02 (active)
CCOc1cc(C=C2C(=O)NC(=O)NC2=O)ccc1OCc1c(Cl)cccc1Cl	1.06 ± 0.091	1.01 ± 0.07	0.938 ± 0.11	1.07 ± 0.038	1.35 ± 0.11	1.2 ± 0.14	1.01 (active)
O=c1cc(CCl)occ1O	1.18 ± 0.09	0.9 ± 0.09	1.13 ± 0.04	0.948 ± 0.13	0.876 ± 0.11	0.806 ± 0.26	0.999 (active)
Clc1cccc(CNCCc2c[nH]c3ccccc23)c1	0.317 ± 0.028	0.978 ± 0.11	0.992 ± 0.099	1.13 ± 0.028	2.3 ± 0.24	1.7 ± 0.26	0.258 (inactive)
Br.NCCc1cc(O)c(O)cc1O	1.04 ± 0.28	0.911 ± 0.073	1.14 ± 0.08	0.609 ± 0.036	1.32 ± 0.24	1.19 ± 0.19	0.53 (inactive)
COc1cc(CNCCc2c[nH]c3ccccc23)cc(OC)c1O	0.642 ± 0.052	0.811 ± 0.12	1.04 ± 0.096	0.93 ± 0.043	1.44 ± 0.11	1.56 ± 0.15	1 (active)
ClC(Cl)=C(c1ccc(Cl)cc1)c1ccc(Cl)cc1	1.14 ± 0.36	1.03 ± 0.068	1.07 ± 0.11	0.961 ± 0.055	1.12 ± 0.12	1.25 ± 0.12	0.714 (active)
O=C1NC(=S)NC(=O)C1=Cc1ccc(OCc2ccc(F)cc2)c(Cl)c1	0.918 ± 0.092	0.943 ± 0.064	0.802 ± 0.05	0.765 ± 0.02	1.13 ± 0.095	0.824 ± 0.14	1.01 (active)
O=C(O)CC[N+](=O)[O-]	0.87 ± 0.22	0.979 ± 0.066	0.974 ± 0.063	0.912 ± 0.086	0.96 ± 0.23	0.933 ± 0.12	1 (active)
